This passage reports Potency results from PubChem BioAssay (NCATS).

Where “and” joins values, the source holds several entries; their conditions need not be identical. Equal entries are not always repeated. Records with an inconclusive call do not appear. Calls of active or inactive are those of the source. Calls come from the whole dose curve; as a rule, active = well fitted curve in the direction sought with a large enough effect; inconclusive = small, poorly fitted or top-dose-only effect, or another doubt; inactive = no such curve, though single readings can be large; an effect the other way counts as inactive or inconclusive.

A short description of assay [1]: qHTS of pediatric cancer cell lines to identify multiple opportunities for drug repurposing: Primary screen for A673 cells (AID 1347092). Note: nearly all actives have a fitted effect of over 45% in size. Note: potency is the fitted concentration of half-maximal effect. The method, boiled down: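 A673 cells (500-1,000 cells/well) were treated 48 hours at 37 degrees C with compounds at 11-point (0.78 nM to 46 µM) or 8-point (0.59 nM to 46 µM) dilutions. Viability read by CellTiter-Glo luminescence; concentration-response curves fitted.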

Assay [2] is described as follows: qHTS of pediatric cancer cell lines to identify multiple opportunities for drug repurposing: Primary screen for SK-N-MC cells (AID 1347093). Note: potency is the fitted concentration of half-maximal effect. The essentials:
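Metabolically active cells were quantified by ATP-dependent luminescence (CellTiter-Glo, 15 min at room temperature) following 48 h treatment. Cells had been plated at 500-1,000 per well and settled for 5 h beforehand.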
Background: Quantitative high-throughput screening tests each substance at several concentrations.

A short description of assay [3]: qHTS of pediatric cancer cell lines to identify multiple opportunities for drug repurposing: Primary screen for BT-37 cells (AID 1347094). Note: potency is the fitted concentration of half-maximal effect. The essentials:
(§1)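 Luminescence from CellTiter-Glo served as readout of metabolically active cells after 48 h compound exposure. Titrations: MIPE 11-point, from 0.78 nM; NPC 8-point, from 0.59 nM (final). Concentration-response curves came straight from the primary screen.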

Assay [4] is described as follows: qHTS of pediatric cancer cell lines to identify multiple opportunities for drug repurposing: Primary screen for NB-EBc1 cells (AID 1347095). Note: potency is the fitted concentration of half-maximal effect. The method, boiled down:
as §1

The nature of assay [5]: qHTS of pediatric cancer cell lines to identify multiple opportunities for drug repurposing: Primary screen for U-2 OS cells (AID 1347096). Note: nearly all actives have a fitted effect of over 50% in size. The method, boiled down:
(§2)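 Cells (500-1,000/well) in growth media were settled 5 h at 37 degrees C, then given compounds for 48 h. Viability was read as CellTiter-Glo luminescence. Primary runs used MIPE at 11 points (0.78 nM-46 µM) and NPC at 8 points (0.59 nM-46 µM); follow-ups used 11 points.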

Assay [6] in a line: qHTS of pediatric cancer cell lines to identify multiple opportunities for drug repurposing: Primary screen for Saos-2 cells (AID 1347097). Note: nearly all actives have a fitted effect of over 40% in size. Note: potency is the fitted concentration of half-maximal effect. The essentials: as §1
A short description of assay [7]: qHTS of pediatric cancer cell lines to identify multiple opportunities for drug repurposing: Primary screen for SK-N-SH cells (AID 1347098). Note: nearly all actives have a fitted effect of over 65% in size. Note: potency is the fitted concentration of half-maximal effect. The method, boiled down:
(§3)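 Cells (500-1,000/well) rested 5 h, then received compounds for 48 h; metabolically active cells were measured by CellTiter-Glo luminescence. Final concentrations spanned up to 46 µM (MIPE, 11-point) or 0.59 nM-46 µM (NPC, 8-point) in primary screens, 11-point in follow-ups.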

A short description of assay [8]: qHTS of pediatric cancer cell lines to identify multiple opportunities for drug repurposing: Primary screen for NB1643 cells (AID 1347099). Note: nearly all actives have a fitted effect of over 50% in size. Note: potency is the fitted concentration of half-maximal effect. The method, boiled down:
as §1

Assay [9] can be described thus: qHTS of pediatric cancer cell lines to identify multiple opportunities for drug repurposing: Primary screen for LAN-5 cells (AID 1347100). Note: potency is the fitted concentration of half-maximal effect. The method, boiled down:
as §2

Assay [10] in a line: qHTS of pediatric cancer cell lines to identify multiple opportunities for drug repurposing: Primary screen for BT-12 cells (AID 1347101). Note: nearly all actives have a fitted effect of over 25% in size. Note: potency is the fitted concentration of half-maximal effect. The method, boiled down:
as §3

Regarding `Cc1nnc(C(=O)NC(C)(C)c2nc(C(=O)NCc3ccc(F)cc3)c(O)c(=O)n2C)o1`, the Potency entry in assay [1], in assay [2], in assay [3], in [4], in assay [5] and in assay [6] was “inactive” in each case. The Potency result in assay [7], in assay [8], in assay [9] and in assay [10] was “inactive” throughout.
Turning to `CN1CCN(c2c(F)cc3c(=O)c(C(=O)O)cn4c3c2OCN4C)CC1`, the Potency entry in assay [1], in assay [2], in [3], in assay [4], in assay [5] and in [6] was “inactive” in each case. Besides, the Potency entry in [7], in assay [8] and in [10] was “inactive” each time.
With `CN(C)CCc1c[nH]c2ccc(CS(=O)(=O)N3CCCC3)cc12`, the Potency entry in [1], in assay [2], in assay [3], in assay [4], in assay [5] and in [6] was “inactive” in each case. The Potency result in assay [7], in assay [8], in [9] and in assay [10] was “inactive” each time.
On to `NCCCC(O)(P(=O)(O)O)P(=O)(O)O`, for which the Potency result in assay [1], in [2], in assay [3], in assay [4], in assay [5] and in assay [6] was “inactive” throughout. In addition, the Potency entry in assay [7], in [8], in assay [9] and in assay [10] was “inactive” in each case.
For `CCN[C@H]1C[C@H](C)S(=O)(=O)c2sc(S(N)(=O)=O)cc21`, the Potency entry in [1], in assay [2], in assay [3], in assay [4], in assay [5] and in [6] was “inactive” each time. Further, the Potency result in [7], in [8], in assay [9] and in assay [10] was “inactive” in each case.
Turning to `CC(C)(C)C(=O)OCOP(=O)(COCCn1cnc2c(N)ncnc21)OCOC(=O)C(C)(C)C`, the Potency in assay [1] is 2.11 µM (active) and 743 nM (active); in [2], 188 nM (active) and 1 nM (active); in assay [3], 3.47 µM (active) and 10.9 µM (active); in [4] it was 2.99 µM (active) and 662 nM (active); in assay [6], 26.6 µM (active) and 23.5 µM (active); in assay [7], 15.4 µM (active) and 27.1 µM (active). For the same molecule, the Potency in [8] was 11.9 µM (active) and 18.7 µM (active); in [9] it was 16.6 µM (active); in assay [10], 11 µM (active) and 17.2 µM (active). For the same molecule, in assay [5], the Potency result is “inactive”.
Regarding `CS(=O)(=O)c1ccc([C@@H](O)[C@@H](CO)NC(=O)C(Cl)Cl)cc1`, the Potency result in [1], in assay [2], in assay [3], in [4], in [5] and in assay [6] was “inactive” each time. Further, the Potency result in assay [7], in [8] and in assay [10] was “inactive” throughout.
With `CCc1c2c(nc3ccc(OC(=O)N4CCC(N5CCCCC5)CC4)cc13)-c1cc3c(c(=O)n1C2)COC(=O)[C@]3(O)CC`, the Potency in assay [1] was 1.06 µM (active) and 590 nM (active); in assay [2], 106 nM (active) and 105 nM (active); in assay [3] it was 389 nM (active) and 544 nM (active); in assay [4], 1.19 µM (active) and 332 nM (active); in assay [6] it was 1.5 µM (active) and 1.32 µM (active); in assay [7], 7.7 µM (active). For the same molecule, the Potency is 841 nM (active) and 1.66 µM (active) in [8]; 2.43 µM (active) in assay [10]. Moreover, the Potency result in assay [5] is “inactive”.
Consider `NC1(c2ccc(-c3nc4ccn5c(=O)[nH]nc5c4cc3-c3ccccc3)cc2)CCC1`, for which the Potency is 14.8 µM (active) and 21.1 µM (active) in assay [1]; 332 nM (active) and 266 nM (active) in assay [2]; 6.85 µM (active) in assay [3]; 2.35 µM (active) and 11.9 µM (active) in assay [4]; 10.5 µM (active) in [6]; 19.2 µM (active) and 17.2 µM (active) in assay [7]. For the same molecule, in assay [9], the Potency was 3.72 µM (active). In assay [5], the Potency entry was “inactive”.
For `NNC(=O)c1ccncc1`, the Potency entry in assay [1], in assay [2], in [3], in [4], in assay [5] and in assay [6] was “inactive” throughout. Moreover, the Potency result in [7], in assay [8], in assay [9] and in assay [10] was “inactive” in each case.
`CCCOc1ccc(C(=O)OCCN(CC)CC)cc1N`: the Potency entry in assay [1], in [2], in [3], in assay [4], in assay [5] and in [6] was “inactive” in each case. The Potency entry in [7], in assay [8], in assay [9] and in assay [10] was “inactive” each time.
Consider `CCOC(=O)c1ccc(OC(=O)CCCCCN=C(N)N)cc1`, for which the Potency entry in assay [1], in [2], in assay [3], in [4], in assay [5] and in [6] was “inactive” each time. Further, the Potency entry in assay [7], in assay [8], in assay [9] and in [10] was “inactive” throughout.
For the molecule `NS(=O)(=O)c1cc2c(cc1Cl)NC(C(Cl)Cl)NS2(=O)=O` (centres undefined), the Potency entry in assay [1], in assay [2], in assay [3], in [4], in assay [5] and in assay [6] was “inactive” throughout. The Potency entry in assay [7], in [8], in [9] and in assay [10] was “inactive” each time.
Turning to `Cc1cccc(Nc2ccncc2S(=O)(=O)NC(=O)NC(C)C)c1`, the Potency entry in [1], in assay [2], in assay [3], in assay [4], in assay [5] and in assay [6] was “inactive” in each case. For the same molecule, the Potency entry in assay [7], in [8], in assay [9] and in assay [10] was “inactive” throughout.
For `COc1nc(N)nc2c1ncn2[C@@H]1O[C@H](CO)[C@@H](O)[C@@H]1O`, the Potency entry in assay [1], in assay [2], in [3], in assay [4], in assay [5] and in assay [6] was “inactive” throughout. The Potency result in assay [7], in assay [8] and in assay [10] was “inactive” throughout.
As for `CC(C)(C#N)c1cc(Cn2cncn2)cc(C(C)(C)C#N)c1`, the Potency entry in assay [1], in [2], in assay [3], in [4], in assay [5] and in [6] was “inactive” throughout. For the same molecule, the Potency entry in assay [7], in [8], in [9] and in assay [10] was “inactive” in each case.
